In PubChem BioAssay AID1159580 (chemical genetic matrix, 2015):
The campaign covered roughly 5,500 compounds. About 2,000 (36%) were called active. Not shown: some 18% with an inconclusive outcome. No stated cut-off is given here; in the data, active means normalized growth mostly below about 0.91 (no sharp cut-off); inconclusive means no clear call, values can overlap the other calls; inactive means mostly above about 0.92. Some of the results follow.

Experiment: chemical genetic growth profiling, strain panel (AID 1159580);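 further: tested at 20 µM; growth read once vehicle control cultures reached saturation at 30 °C; 1 = growth at the plate median or of vehicle wells; lower values mean less growth of the strain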
Conditions: S. cerevisiae deletion strains, growth OD

Measured: normalized growth

CC(=O)CC(=O)CCC(=O)O
inactive: locus YAL021C, strain ccr4, active compounds read low 0.991 | locus YAL026C, strain drs2, active compounds read low 1.05 | locus YAL030W, strain snc1, active compounds read low 1.02 | locus YBL061C, strain skt5, active compounds read low 1.03 | locus YBR009C, strain hhf1, active compounds read low 1.03 | locus YBR023C, strain chs3, active compounds read low 1.03 | locus YBR171W, strain sec66, active compounds read low 1.04 | locus YBR231C, strain swc5, active compounds read low 1.03 | locus YBR279W, strain paf1, active compounds read low 1.02 | locus YCL011C, strain gbp2, active compounds read low 1.02 | locus YCL016C, strain dcc1, active compounds read low 1.02 | locus YCL061C, strain MRC1, active compounds read low 1.02 | locus YCL069W, strain vba3, active compounds read low 1.02 | locus YCR088W, strain abp1, active compounds read low 1.02 | locus YDL005C, strain med2, active compounds read low 1.03 | locus YDL040C, strain nat1, active compounds read low 1.02 | locus YDR001C, strain nth1, active compounds read low 1.01 | locus YDR069C, strain doa4, active compounds read low 1.03 | locus YDR137W, strain rgp1, active compounds read low 1.01 | locus YDR159W, strain sac3, active compounds read low 1 | locus YDR195W, strain ref2 0.989 | locus YDR297W, strain sur2, active compounds read low 1.01 | locus YDR334W, strain swr1, active compounds read low 1.03 | locus YDR335W, strain msn5, active compounds read low 1.02 | locus YDR392W, strain spt3, active compounds read low 0.95 | locus YEL003W, strain gim4, active compounds read low 1.02 | locus YEL037C, strain rad23, active compounds read low 1.02 | locus YEL061C, strain CIN8 (second series), active compounds read low 1.02 | locus YER015W, strain faa2, active compounds read low 1.02 | locus YER016W, strain bim1, active compounds read low 1.04 | locus YER111C, strain swi4, active compounds read low 1.03 | locus YER155C, strain BEM2 (second series), active compounds read low 1.05 | locus YFR010W, strain ubp6, active compounds read low 1.03 | locus YGL167C, strain pmr1, active compounds read low 1.02 | locus YGL173C, strain kem1, active compounds read low 1.03 | locus YGL227W, strain vid30, active compounds read low 1.01 | locus YGL240W, strain doc1, active compounds read low 1.04 | locus YGL253W, strain hxk2, active compounds read low 1.05 | locus YHR013C, strain ard1, active compounds read low 1.04 | locus YHR027C, strain rpn1, active compounds read low 1.03 | locus YHR030C, strain SLT2, active compounds read low 0.982 | locus YHR079C, strain IRE1, active compounds read low 0.996 | locus YHR142W, strain chs7, active compounds read low 1.02 | locus YJL092W, strain hpr5, active compounds read low 1.02 | locus YJL095W, strain BCK1 (second series), active compounds read low 1.02 | locus YJL095W, strain BCK1, active compounds read low 0.983 | locus YJL115W, strain asf1, active compounds read low 1.03 | locus YJL129C, strain trk1, active compounds read low 1.01 | locus YJL154C, strain vps35, active compounds read low 1.01 | locus YJL164C, strain tpk1, active compounds read low 1.01 | locus YJL166W, strain qcr8, active compounds read low 1.02 | locus YJL187C, strain SWE1, active compounds read low 1.02 | locus YJR066W, strain TOR1, active compounds read low 0.962 | locus YKL160W, strain elf1, active compounds read low 1 | locus YKR026C, strain gcn3, active compounds read low 1.03 | locus YKR091W, strain srl3, active compounds read low 1.02 | locus YLL001W, strain dnm1, active compounds read low 1.01 | locus YLL026W, active compounds read low 1.02 | locus YLL041C, strain sdh2, active compounds read low 1.02 | locus YLR027C, strain aat2, active compounds read low 1.03 | locus YLR113W, strain HOG1, active compounds read low 1.04 | locus YLR221C, strain rsa3, active compounds read low 1.01 | locus YLR258W, strain gsy2, active compounds read low 1.04 | locus YLR262C, strain YPT6 (second series), active compounds read low 1.02 | locus YLR320W, strain mms22, active compounds read low 1.03 | locus YLR342W, strain FKS1, active compounds read low 1.03 | locus YLR357W, strain rsc2, active compounds read low 0.968 | locus YLR370C, strain arc18, active compounds read low 1.03 | locus YLR384C, strain iki3, active compounds read low 1.03 | locus YML120C, strain ndi1, active compounds read low 1 | locus YMR058W, strain fet3, active compounds read low 1.02 | locus YMR125W, strain sto1, active compounds read low 1.02 | locus YMR129W, active compounds read low 1.02 | locus YMR205C, strain PFK2, active compounds read low 1.02 | locus YMR231W, strain pep5, active compounds read low 1.02 | locus YNL071W, strain lat1, active compounds read low 1.03 | locus YNL183C, strain NPR1, active compounds read low 0.91 | locus YNL209W, strain ssb2, active compounds read low 1.02 | locus YNL248C, strain rpa49, active compounds read low 0.989 | locus YNL322C, strain KRE1 (second series), active compounds read low 1.02 | locus YNR049C, strain mso1, active compounds read low 1.02 | locus YOR001W, strain rrp6, active compounds read low 1.01 | locus YOR070C, strain gyp1, active compounds read low 1.02 | locus YOR080W, strain dia2, active compounds read low 1.01 | locus YOR083W, strain WHI5, active compounds read low 1 | locus YOR106W, strain vam3, active compounds read low 1.03 | locus YOR231W, strain MKK1, active compounds read low 0.992 | locus YOR265W, strain rbl2, active compounds read low 1.02 | locus YOR270C, strain vph1, active compounds read low 1.11 | locus YOR290C, strain snf2, active compounds read low 1.01 | locus YPL051W, strain arl3, active compounds read low 1.01 | locus YPL078C, strain atp4, active compounds read low 1.01 | locus YPL106C, strain sse1, active compounds read low 1.02 | locus YPL240C, strain hsp82, active compounds read low 1.03 | locus YPL256C, strain CLN2, active compounds read low 0.99
